Two sequences from patent publication US20220289795, “EFFICIENT METHOD FOR PREPARING PPR PROTEIN AND USE OF THE SAME” (EditForce, Inc., published 2022) can be followed below.

This assay deals with T1, v3.1_PPR16 (Artificial Sequence).
T1 chain: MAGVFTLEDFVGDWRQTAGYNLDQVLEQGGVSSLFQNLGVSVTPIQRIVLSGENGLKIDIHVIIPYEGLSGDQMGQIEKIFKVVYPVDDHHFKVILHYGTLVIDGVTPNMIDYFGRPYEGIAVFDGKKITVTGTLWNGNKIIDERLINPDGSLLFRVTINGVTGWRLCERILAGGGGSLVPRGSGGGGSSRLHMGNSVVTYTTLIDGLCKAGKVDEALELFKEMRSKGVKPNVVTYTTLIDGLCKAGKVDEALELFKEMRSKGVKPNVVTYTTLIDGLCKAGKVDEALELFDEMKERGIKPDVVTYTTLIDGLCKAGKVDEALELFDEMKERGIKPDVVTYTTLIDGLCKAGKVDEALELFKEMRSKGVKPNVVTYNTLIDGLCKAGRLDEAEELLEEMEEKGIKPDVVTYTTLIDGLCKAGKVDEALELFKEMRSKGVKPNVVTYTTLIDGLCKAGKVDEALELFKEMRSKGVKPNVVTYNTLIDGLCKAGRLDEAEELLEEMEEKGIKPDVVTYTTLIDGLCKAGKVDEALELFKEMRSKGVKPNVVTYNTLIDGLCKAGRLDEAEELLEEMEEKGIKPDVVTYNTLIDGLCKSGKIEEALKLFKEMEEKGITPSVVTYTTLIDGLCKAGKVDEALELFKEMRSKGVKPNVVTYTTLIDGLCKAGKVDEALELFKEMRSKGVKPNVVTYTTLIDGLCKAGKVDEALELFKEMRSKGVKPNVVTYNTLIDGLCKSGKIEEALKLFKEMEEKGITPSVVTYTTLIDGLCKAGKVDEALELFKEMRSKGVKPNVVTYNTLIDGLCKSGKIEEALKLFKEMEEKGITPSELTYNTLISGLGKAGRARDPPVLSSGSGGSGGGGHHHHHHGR
Kind of assay: RPB-ELISA. The conditions noted are these: tags: N-terminal luciferase, C-terminal 6xHis; label: 5'-biotin; ssRNA. The method, then: RNA probes consisting of a designed 30-base sequence containing 18 bases of the target sequence and modified by biotinylation at the 5′ end (RNA_1, RNA_2, RNA_3, RNA_4, and RNA_5, SEQ ID NOS: 61 to 65) were synthesized (Grainer). To a streptavidin-coated plate (Thermo fisher), the 5′-end biotinylated RNA probes were added, reaction was allowed at room temperature for 30 minutes, and the plate was washed with a lysis buffer (20 mM Tris-HCl, pH 7.6, 150 mM NaCl, 5 mM MgCl₂, 0.5% NP-40, 1 mM DTT, 0.1% BSA). For background measurement, wells to which RNA was not added, but 100 μL of the lysis buffer, 1 μL of 100 mM DTT, and 1 μL of 40 unit/4 RNase inhibitor (Takara, 2313A) were added were also prepared. Then, 200 μL of a blocking buffer (20 mM Tris-HCl, pH 7.6, 150 mM NaCl, 5 mM MgCl₂, 0.5% NP-40, 1 mM DTT, 1% BSA) was added, and the plate surface was blocked at room temperature for 30 minutes. Then, 100 μL of E. coli lysate containing luciferase-fused PPR protein having a luminescence level of 1.5×10⁸ LU/μL was added to each well, and the binding reaction was allowed at room temperature for 30 minutes. The well was washed 5 times with 200 μL of a washing buffer (20 mM Tris-HCl, pH 7.6, 150 mM NaCl, 5 mM MgCl₂, 0.5% NP-40, 1 mM DTT). […] The background (luminescence signal value obtained with adding the PPR protein and without adding RNA) was subtracted from the luminescences of the samples to which a solution containing each RNA and PPR protein was added, and the obtained values were used as the binding powers between the PPR protein and RNA.
By using the V3.1 motif, PPR proteins for the same 23 kinds of target sequences were similarly prepared (SEQ ID NOS: 411 to 433 for the nucleotide sequences, and SEQ ID NOS: 434 to 456 for the amino acid sequences), and bindings of all the combinations were analyzed by using RPB-ELISA. The experimental method was the same as that used in Example 3.
(An ELISA detects its analyte on a solid surface through an enzyme-linked reagent.)
As to GUGGGGGUGGUAGGAAAU, the binding signal came to 22.6 log2 luminescence.
Next, GGUGGUGAGGCCCUGGGC: 20.6 log2 luminescence.
